Measurements: PubChem BioAssay
Where a SMILES comes first, the peptide text is derived from it.

Key:
[1] = test system: Botulinum neurotoxin type F light chain protease (Clostridium botulinum); experiment: Clostridium botulinum type F light chain protease inhibitors, microsphere substrate cleavage, validation (AID 588459); settings: multiplex microsphere protease substrate cleavage assay, flow cytometry; at 10 µM; stronger effect = higher value
[2] = biological target: Botulinum neurotoxin type A (Clostridium botulinum) (UniProt P0DPI0); experiment: BoNT/A light chain protease inhibitors, biochemical, multiplex microsphere flow cytometry, validation set (AID 588460); settings: at 10 µM, stronger effect = higher value
[3] = biological target: Lethal factor (Bacillus anthracis) (UniProt P15917); experiment: Bacillus anthracis lethal factor inhibition, microsphere flow cytometry protease assay, validation at 10 µM (AID 588461); settings: multiplex microsphere protease cleavage assay, stronger effect = higher value

Measured: inhibition

Lethal factor (Bacillus anthracis), sequence (P15917 whole entry, looked up): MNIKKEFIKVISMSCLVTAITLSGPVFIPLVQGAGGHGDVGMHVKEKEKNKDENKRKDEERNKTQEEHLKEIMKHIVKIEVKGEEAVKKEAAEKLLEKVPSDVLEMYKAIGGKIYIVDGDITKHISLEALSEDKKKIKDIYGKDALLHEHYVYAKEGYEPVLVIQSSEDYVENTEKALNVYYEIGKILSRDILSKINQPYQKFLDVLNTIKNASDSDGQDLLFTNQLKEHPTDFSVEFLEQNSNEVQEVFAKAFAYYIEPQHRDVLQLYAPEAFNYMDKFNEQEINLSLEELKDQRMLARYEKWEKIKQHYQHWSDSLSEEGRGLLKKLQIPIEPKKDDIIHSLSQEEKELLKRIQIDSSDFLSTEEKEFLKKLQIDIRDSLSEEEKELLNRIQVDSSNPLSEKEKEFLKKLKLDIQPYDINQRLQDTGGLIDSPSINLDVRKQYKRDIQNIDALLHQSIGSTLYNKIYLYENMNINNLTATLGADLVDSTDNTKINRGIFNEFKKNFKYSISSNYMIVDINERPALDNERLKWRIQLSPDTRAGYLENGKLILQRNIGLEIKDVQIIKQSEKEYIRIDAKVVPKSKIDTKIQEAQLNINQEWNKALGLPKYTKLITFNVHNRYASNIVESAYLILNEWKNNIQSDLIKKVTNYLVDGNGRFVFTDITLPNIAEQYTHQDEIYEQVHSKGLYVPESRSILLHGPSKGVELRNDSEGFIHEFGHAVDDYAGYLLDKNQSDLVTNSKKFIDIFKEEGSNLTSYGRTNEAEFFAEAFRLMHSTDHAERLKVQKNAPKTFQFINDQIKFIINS
Botulinum neurotoxin type A (Clostridium botulinum), sequence (P0DPI0 whole entry, looked up): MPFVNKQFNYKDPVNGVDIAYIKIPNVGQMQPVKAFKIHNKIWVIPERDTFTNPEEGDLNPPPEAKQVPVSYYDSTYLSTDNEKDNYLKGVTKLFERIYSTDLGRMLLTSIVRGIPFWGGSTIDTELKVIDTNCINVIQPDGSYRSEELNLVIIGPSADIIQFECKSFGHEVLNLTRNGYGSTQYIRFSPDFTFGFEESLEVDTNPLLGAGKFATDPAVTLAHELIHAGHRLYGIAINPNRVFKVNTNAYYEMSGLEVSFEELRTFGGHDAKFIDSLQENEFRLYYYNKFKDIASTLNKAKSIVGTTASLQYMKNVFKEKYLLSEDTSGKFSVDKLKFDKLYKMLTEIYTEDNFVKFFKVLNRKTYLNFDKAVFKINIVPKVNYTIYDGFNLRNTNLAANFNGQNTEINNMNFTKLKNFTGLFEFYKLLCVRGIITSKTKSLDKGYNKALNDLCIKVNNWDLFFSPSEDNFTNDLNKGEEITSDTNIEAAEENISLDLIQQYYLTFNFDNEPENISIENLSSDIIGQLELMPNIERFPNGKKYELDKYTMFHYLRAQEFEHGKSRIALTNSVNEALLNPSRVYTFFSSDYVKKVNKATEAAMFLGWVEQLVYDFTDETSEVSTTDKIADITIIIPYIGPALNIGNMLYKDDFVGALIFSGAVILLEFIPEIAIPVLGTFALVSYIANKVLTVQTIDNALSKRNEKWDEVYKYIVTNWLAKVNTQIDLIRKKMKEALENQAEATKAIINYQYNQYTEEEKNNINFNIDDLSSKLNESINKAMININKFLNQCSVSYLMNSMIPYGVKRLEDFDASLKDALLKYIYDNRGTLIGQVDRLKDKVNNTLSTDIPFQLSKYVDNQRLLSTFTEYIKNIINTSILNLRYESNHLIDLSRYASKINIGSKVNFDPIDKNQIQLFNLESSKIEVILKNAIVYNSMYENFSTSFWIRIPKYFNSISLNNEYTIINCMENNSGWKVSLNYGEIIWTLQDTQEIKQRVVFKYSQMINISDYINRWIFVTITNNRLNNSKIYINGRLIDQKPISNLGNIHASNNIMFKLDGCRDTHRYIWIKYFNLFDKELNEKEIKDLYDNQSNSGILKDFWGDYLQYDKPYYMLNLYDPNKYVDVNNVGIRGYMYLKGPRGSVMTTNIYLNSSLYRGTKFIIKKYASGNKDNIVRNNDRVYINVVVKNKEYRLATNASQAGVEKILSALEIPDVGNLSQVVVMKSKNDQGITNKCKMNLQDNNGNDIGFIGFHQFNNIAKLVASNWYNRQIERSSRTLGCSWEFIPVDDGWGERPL

CCc1cc(=O)oc2cc(OCc3nn[nH]n3)ccc12
inactive: [1] -0.5% | [2] -1.3% | [3] 1.9%

CCOC(=O)N1CCc2[nH]c3ccc(C)cc3c2C1
inactive: [1] -1.2% | [2] -1.6% | [3] 1.9%

Nc1c(C(=O)c2ccccc2)oc2ccccc12
inactive: [1] 1.8% | [2] 1% | [3] -7.3%

COc1ccc(-c2c(NC(=O)c3ccco3)n(C)c3ccccc3c2=O)cc1
inactive: [1] 1.5% | [2] 0.4% | [3] -0.7%

COc1ccc(O)c(N)c1
inactive: [1] -8.6% | [2] -3.6% | [3] -19.6%

CC(=O)OCC1OC(n2ccc(=O)[nH]c2=O)C(O)C1O (stereo not given)
inactive: [1] -0.4% | [2] 0.5% | [3] -5.3%

N=c1ccn(CC(=O)NC(N)=O)c2ccccc12
inactive: [1] 3.3% | [2] 1.6% | [3] 3.1%

COc1cccc(-n2c(C)c3c(OC)cccc(=O)c3c2C)c1
inactive: [1] -8.1% | [2] -0.7% | [3] -13.5%

CCOc1ncnc2c1[nH]c1ccccc12
inactive: [1] 5.6% | [2] 0.5% | [3] -0.4%

COc1ccc(C2NC(=O)c3ccccc3O2)c(OC)c1OC (stereo not given)
inactive: [1] -2.1% | [2] -0.5% | [3] 2.9%

Cc1oc2c(C)c3oc(=O)c4c(c3cc2c1C)CCCC4
inactive: [1] 0.8% | [2] -0.2% | [3] 1.3%

COc1ccc(C2CNC(=O)C2)cc1OC1CCCC1 (stereo not given)
inactive: [1] 7.8% | [2] -0.3% | [3] 1%

CS(=O)(=O)c1cccc(C(=O)Oc2ccccc2)c1
inactive: [1] -2% | [2] 0.1% | [3] 4.6%

COc1cc2[nH]c3c(=O)n(CCN4CCOCC4)cnc3c2cc1OC
inactive: [1] 0.3% | [2] 0.1% | [3] 1%

COc1ccc2c(c1OC)C(C1c3c(cc4c(c3OC)OCO4)CCN1C)OC2=O (stereo not given)
inactive: [1] 1.6% | [2] -0.7% | [3] 3.5%

COC(=O)c1ccc(OCCCCN2CC(C)OC(C)C2)cc1 (stereo not given)
inactive: [1] -4.5% | [2] 0.2% | [3] 4%

CC(C)(S)[C@@H](N)C(=O)O
inactive: [1] 2.9% | [2] -0.8% | [3] 1.1%

CC(=O)NC(CC(C)C)C(=O)NC(Cc1ccccc1)C(N)=O (stereo not drawn) (Ac-Leu-Phe-NH2; configuration not given here)
inactive: [1] 3.1% | [2] 0.2% | [3] -1.4%

O=C1CCCCCN1Cc1ccccc1
inactive: [1] -3.6% | [2] -1.9% | [3] -2.7%

C[C@@H]1C[C@H](Nc2ccccc2)c2ccccc2N1C(=O)c1cccnc1
inactive: [1] 1% | [2] 1% | [3] -2.9%

CN(C)CCOCCOc1ccc(Cl)cc1Br
inactive: [1] 6.4% | [2] 1% | [3] -5.5%

O=C(/C=C/c1ccc2c(c1)OCO2)c1ccccn1
inactive: [1] -2.7% | [2] -0.2% | [3] -2.8%

O=C(O)CCCCCCCC(=O)O
inactive: [1] 1.1% | [2] -0.8% | [3] -1.4%

CSc1ccc(CN2CCN(CCC(C)C)C(CCO)C2)cc1 (stereo not given)
inactive: [1] 2.2% | [2] 0.1% | [3] -3.3%

Cc1ccc(-n2ncc3c(Nc4cccc(C(=O)O)c4)ncnc32)cc1
inactive: [1] 0.7% | [2] -1.1% | [3] 1.7%
